KCNQ2 enhance – potentiators of rat KCNQ2 potassium channel; AID 2239; B-score at 10 µM; O88943; 310,000 compounds, 0.54% hits; CHO-K1 KCNQ2, FluxOR thallium flux fluorescence; hits give high values;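 active = fluorescence ratio B-score at least 3 SD of library B-scores, with initial fluorescence B-score within 3 of them, cut at about 5.3 in these data; same plate scores as AID 2156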;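 note: B-score of peak minus minimum over baseline fluorescence ratio after K+ and Tl+ stimulus; positive B-score means potentiation of KCNQ2 with more thallium influx and brighter signal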
KCNQ2 inh – KCNQ2 (rat) channel inhibition; O88943; CHO-K1 KCNQ2, FluxOR thallium flux, 20 min; hits give low values; B-score at 10 µM; 310,000 compounds, 1.1% hits;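 active = fluorescence ratio B-score at most minus 3 library SDs, with starting brightness B-score within 2 library SDs, cut at about -5.5 in these data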
KCNQ2 inh conf – confirmation of rat KCNQ2 potassium channel inhibitors | shares compounds with KCNQ2 inh | KCNQ2-expressing cells, thallium flux, inhibition; hits give low values | activity change, negative = inhibition, % at 10 µM | 1,000 compounds, 57% hits | AID 493025;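 note: 0% = vehicle wells and values are ratio percent relative to vehicle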
KCNQ1 spec – selectivity of KCNQ2 inhibitors against human KCNQ1; 1,000 compounds, 15% hits; activity change, negative = inhibition, % at 10 µM; shares compounds with KCNQ2 inh; KCNQ1-expressing cells, FluxOR thallium flux fluorescence; hits give low values;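 active = activity change at least 3 SD of negative controls below their mean in both duplicate wells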;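 note: CHO cells stably transfected with KCNQ1 and depolarized by potassium stimulus; peak minus minimum fluorescence over baseline after thallium addition; 0% = vehicle negative control and -100% = blank without thallium stimulus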
Target sequence (P51787 whole entry, looked up): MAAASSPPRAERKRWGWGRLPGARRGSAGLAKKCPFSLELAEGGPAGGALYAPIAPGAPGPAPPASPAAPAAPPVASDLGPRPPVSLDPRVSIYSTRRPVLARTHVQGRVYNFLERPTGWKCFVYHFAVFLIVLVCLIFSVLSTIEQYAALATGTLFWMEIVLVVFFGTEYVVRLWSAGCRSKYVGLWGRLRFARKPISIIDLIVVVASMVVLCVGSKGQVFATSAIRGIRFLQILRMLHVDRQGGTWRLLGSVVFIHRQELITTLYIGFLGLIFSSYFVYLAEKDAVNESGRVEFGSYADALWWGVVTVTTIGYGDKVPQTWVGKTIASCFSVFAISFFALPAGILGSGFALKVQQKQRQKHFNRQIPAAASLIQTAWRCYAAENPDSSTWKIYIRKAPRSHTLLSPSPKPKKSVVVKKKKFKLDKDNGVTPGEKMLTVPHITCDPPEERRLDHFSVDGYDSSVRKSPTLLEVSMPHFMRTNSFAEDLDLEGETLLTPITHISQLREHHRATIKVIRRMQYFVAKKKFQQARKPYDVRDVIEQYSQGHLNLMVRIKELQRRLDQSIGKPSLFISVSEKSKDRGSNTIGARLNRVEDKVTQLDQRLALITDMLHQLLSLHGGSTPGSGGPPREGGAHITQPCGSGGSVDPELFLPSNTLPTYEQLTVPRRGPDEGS
CHO parental ctr – counter-screen for KCNQ2 inhibitors: effect in parental CHO cells; 1,000 compounds, 14% hits; AID 493029; shares compounds with KCNQ2 inh; thallium flux counter-screen; hits give low values; activity change, % at 10 µM;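 note: 0% = vehicle negative controls with stimulus buffer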
KCNQ2 patch conf – blocks rat KCNQ2 current in automated patch clamp; AID 588531; shares compounds with KCNQ2 inh; KCNQ2-expressing cells; 550 compounds, 49% hits; calls only at 10 µM
* marks the source's active call; other numbers are inactive results; i = inactive; . = no result shown; + = active, no number. An excerpt weighted towards active compounds, which were near 1.6% of everything screened. Unless noted, the rule behind the calls is not given here.

SMILES	KCNQ2 enhance	KCNQ2 inh	KCNQ2 inh conf	KCNQ1 spec	CHO parental ctr	others
Clc1cccc(Cl)c1/C=C/c1nc2ccccc2[nH]1	-8.72	-8.72*	-35.5%*	-42.0%*	-29.5%*	KCNQ2 patch conf=i
COc1ccc(-c2cc(C(=O)N(C)Cc3ccc(F)cc3)c3ccccc3n2)cc1OC	-7.49	-7.49*	-53.0%*	-47.5%*	-55.5%*	KCNQ2 patch conf=+
CCCCCCSc1ccc([C@H]2N[C@@](CC(C)C)(C(=O)OC)[C@H]3C(=O)N(CC)C(=O)[C@@H]23)cc1	1.04	i	.	.	.
COc1ccccc1OCC(=O)Nc1ccccc1C(=O)N1CCCCC1	.	i	.	.	.
Cc1c(-c2ccccc2)nc2ccccc2c1C(=O)O	2.12	i	.	.	.
COc1cccc(-c2nc(NCCN3CCOCC3)c3ccccc3n2)c1O	.	i	.	.	.
O=[N+]([O-])c1cc2cccnc2c2ncccc12	.	i	.	.	.
Oc1ccc(/C=N/Nc2nc(N3CCCCCC3)nc(N3CCCCCC3)n2)c(O)c1	.	i	.	.	.
Cc1ccc(-c2nnc(N3CCCCC3)c3ccccc23)cc1S(=O)(=O)NCC1CCCO1 (stereo unspecified)	.	i	.	.	.
CCC(C)(C)NC(=O)CN(C(=O)CCC(=O)Nc1nccs1)c1ccc2c(c1)OCCO2	0.02	i	.	.	.
CCOC(=O)C1=NNC(C(=O)c2ccccc2)C1c1ccc(Cl)cc1 (stereo unspecified)	-8.81	-8.81*	-17.5%*	i	i	KCNQ2 patch conf=i
COc1ccccc1N1CCN(C(=O)c2oc3cc(C)cc(C)c3c2C)CC1	-8.25	-8.25*	i	i	i
Cn1c(=O)[nH]c(=O)c2c1nc1n2CC(O)CN1c1ccccc1 (stereo unspecified)	.	i	.	.	.
COc1cc(-c2cc(C(=O)Nc3ccccc3N3CCOCC3)c3ccccc3n2)cc(OC)c1OC	-7.79	-7.79*	-31.0%*	i	i	KCNQ2 patch conf=+
COCCn1c(C)cc(C(=O)COC(=O)/C=C/c2c(C)nn(C3CCS(=O)(=O)C3)c2Cl)c1C (stereo unspecified)	1.11	i	.	.	.
Cc1oc(CC(C)C)cc1C(=O)Nc1cccc2ccccc12	-7.74	-7.74*	i	i	i
COCCn1c(SCC(=O)N2CCCc3ccccc32)nc2c(c1=O)SC(C)C2 (stereo unspecified)	.	i	.	.	.
O=C(CCNc1ccc(F)cc1)c1cccc([N+](=O)[O-])c1	.	i	.	.	.
Cc1ccc(S(=O)(=O)N2CCOCC2)cc1C(=O)NC(=S)N1CC(C)OC(C)C1 (stereo unspecified)	2.66	i	.	.	.
Cn1c(C(=O)N(Cc2ccccc2)Cc2cccs2)cc2sccc21	.	i	.	.	.
CC(C)c1nc2sc3c(=O)[nH]c(=S)[nH]c3c2c2c1CCC2	4.52	i	.	.	.
CCn1c(N2CCN(C(=O)C34CC5CC(CC(C5)C3)C4)CC2)nc2ccccc21	-8.62	-8.62*	-40.0%*	-37.0%*	-36.5%*	KCNQ2 patch conf=+
O=C(O)CC/C(=N\NC(=O)c1ccccc1Br)c1ccccc1	.	i	.	.	.
N#Cc1ccccc1S(=O)(=O)N1CCN(c2cnccn2)CC1	.	i	.	.	.
CC1CCCCN1C(=O)CSc1nc(-c2ccccc2)cc(=O)[nH]1 (stereo unspecified)	0.32	i	.	.	.
SMILES	KCNQ2 enhance	KCNQ2 inh	KCNQ2 inh conf	KCNQ1 spec	CHO parental ctr	others
Cc1ccc(C(=O)NC(C)c2ccc3c(c2)OCO3)s1 (stereo unspecified)	3.1	i	.	.	.
COC(=O)c1cccc(Nc2c3c(nc4ccccc24)CCC3)c1	-6.63	-6.63*	-25.5%*	i	i	KCNQ2 patch conf=+
O=C(Nc1cccnc1)c1ccc(-c2cc(Cl)ccc2Cl)o1	0.02	i	.	.	.
CCOC(=O)/C(=N\Nc1cc(Cl)ccc1Cl)N1CCN(CC)CC1	.	i	.	.	.
CCOC(=O)c1c(-c2ccccc2)csc1NC(=O)CSc1ccccc1	-8.24	-8.24*	-38.0%*	-27.0%*	i	KCNQ2 patch conf=i
CN(CCO)CCC(=O)NC1(C)CS(=O)(=O)CC1S(=O)(=O)O (stereo unspecified)	0.33	i	.	.	.
COc1cccc(-c2cc(C(=O)N3C(C)CCCC3C)no2)c1 (stereo unspecified)	.	i	.	.	.
COc1ccc(N(C)C(=O)c2cc3c(Cl)nc4ccccc4c3s2)cc1	-9.52	-9.52*	-39.0%*	-40.0%*	-37.0%*	KCNQ2 patch conf=+
Cc1nc(Sc2ccc(Br)cc2)c(C#N)c(C)c1[N+](=O)[O-]	-7.65	-7.65*	-20.5%*	i	i	KCNQ2 patch conf=i
COc1ccc(NC(=O)c2ccc(NC(=O)COC(=O)c3cnc(C)cn3)cc2)cc1	1.7	i	.	.	.
Cc1ccc(NC(CC(=O)c2ccccc2)c2ccc(F)cc2)cc1 (stereo unspecified)	.	i	.	.	.
COc1cccc(C2=Nn3c(nnc3-c3ccccc3O)SC2)c1	.	i	.	.	.
C=CCn1c(C(C)NC(=O)COC)nc2ccccc21 (stereo unspecified)	1.07	i	.	.	.
O/C(=C\Sc1nnc(Cc2ccccc2)o1)c1ccc(F)cc1	1.45	i	.	.	.
CC(C)c1nc(SCC(=O)N2CCOCC2)c2c(=O)n(C)c(=O)n(C)c2n1	1.84	i	.	.	.
Cc1ccc(S(=O)(=O)NC2c3cccc4cccc(c34)C2Sc2n[nH]c(N)n2)cc1 (stereo unspecified)	.	i	.	.	.
Cn1c(COc2ccccc2)nnc1SCC(=O)NC1CCCC1	.	i	.	.	.
COc1cc(C(=O)Nc2cccc(C)c2C)c(Br)c(OC)c1OC	-7.98	-7.98*	-24.5%*	i	i	KCNQ2 patch conf=+
FC(F)(F)c1cnc(COc2cc(Cl)cc(Cl)c2)c(Cl)c1	.	i	.	.	.
COC(=O)C1=C(C)N(Cc2ccccc2)C(=O)N[C@H]1c1ccccc1	.	i	.	.	.
O=C(O)c1cc(N/N=C/C=C/c2ccccc2)ccc1Cl	.	i	.	.	.
O=C(N/N=C/c1cc(Br)c(O)c(Br)c1)c1cc2c(ccc3ccccc32)o1	-10.7	-10.7*	-53.0%*	-49.5%*	-54.5%*	KCNQ2 patch conf=i
CSc1ccc(-c2sc(Nc3ccccc3)n[n+]2-c2ccccc2)cc1	.	i	.	.	.
Cc1ccc(C(=O)NCC(c2ccco2)N2CCc3ccccc3C2)cc1 (stereo unspecified)	-6.69	-6.69*	i	i	i
O=C(NNC(=O)c1ccccc1O)c1cc2ccccc2o1	.	i	.	.	.
SMILES	KCNQ2 enhance	KCNQ2 inh	KCNQ2 inh conf	KCNQ1 spec	CHO parental ctr	others
Cc1c(CCOC(=O)c2ccccc2)sc[n+]1CC(=O)c1ccc(Br)cc1	.	i	.	.	.
Cc1cccc2nc(COc3ccc(Cl)c4cccnc34)cn12	-9.13	-9.13*	-29.0%*	i	i	KCNQ2 patch conf=+
O=C(NCCC(=O)N(CCc1ccccc1)Cc1ccccc1)c1ccccc1Cl	-6.71	-6.71*	-32.0%*	i	i	KCNQ2 patch conf=+
CCOC(=O)c1cnc(-n2nc(C)cc2C)nc1NC1CCCCC1	-8.9	-8.9*	-33.0%*	i	i	KCNQ2 patch conf=+
COC(=O)Cc1c[nH]c2cccc(OCC(O)CN(Cc3ccc([N+](=O)[O-])cc3)C(C)(C)C)c12 (stereo unspecified)	-8.54	-8.54*	-20.0%*	i	i	KCNQ2 patch conf=+
COc1ccc(-c2nc3ccccn3c2NCc2ccc3c(c2)OCO3)cc1	-8.4	-8.4*	i	i	i
CCCc1c(C(=O)N/N=C/c2ccccc2C(F)(F)F)nnn1-c1nonc1N	.	i	.	.	.

Compound activity: PubChem, Johns Hopkins Ion Channel Center
